VP16 counter = counter-screen for ROR gamma inhibitors: Gal4-VP16 reporter. Drosophila S2 Gal4-VP16 UAS-luciferase, luminescence, 20 h. Potency, µM (titrated, usually from 53.6 µM), usual class: inhibitors. actives 3.5% (n = 310,000);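 note: Gal4-VP16 expression switched on by copper sulfate through the metallothionein promoter; nearly all actives have a fitted effect of over 50% in size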
ATXN2 expr inh = ATXN2 expression inhibition; actives 0.72% (n = 360,000); Potency, µM (titrated, usually from 57 µM), most hits filed as inhibitors; HEK-293 ATXN2-luciferase reporter, luminescence, 24 h; note: nearly all actives have a fitted effect of over 55% in size
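qHTS (up to 57 uM final) was run with 24 h compound exposure of reporter cells at 37 °C. Each well was multiplexed: SteadyGlo luminescence measured ATXN2-luciferase expression after a fluorogenic Gly-Phe-AFC viability readout (25 uM final).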
RORg inh = inhibitors of mouse ROR gamma transcriptional activity; Potency, µM (highest dose often 53.6 µM), actives largely listed as inhibitors; Drosophila S2 Gal4-RORgamma UAS-luciferase reporter, 20 h; actives 5.4% (n = 310,000); P51450; note: nearly all actives have a fitted effect of over 60% in size
Target sequence (P51450 whole entry, looked up, the tested form may be a part): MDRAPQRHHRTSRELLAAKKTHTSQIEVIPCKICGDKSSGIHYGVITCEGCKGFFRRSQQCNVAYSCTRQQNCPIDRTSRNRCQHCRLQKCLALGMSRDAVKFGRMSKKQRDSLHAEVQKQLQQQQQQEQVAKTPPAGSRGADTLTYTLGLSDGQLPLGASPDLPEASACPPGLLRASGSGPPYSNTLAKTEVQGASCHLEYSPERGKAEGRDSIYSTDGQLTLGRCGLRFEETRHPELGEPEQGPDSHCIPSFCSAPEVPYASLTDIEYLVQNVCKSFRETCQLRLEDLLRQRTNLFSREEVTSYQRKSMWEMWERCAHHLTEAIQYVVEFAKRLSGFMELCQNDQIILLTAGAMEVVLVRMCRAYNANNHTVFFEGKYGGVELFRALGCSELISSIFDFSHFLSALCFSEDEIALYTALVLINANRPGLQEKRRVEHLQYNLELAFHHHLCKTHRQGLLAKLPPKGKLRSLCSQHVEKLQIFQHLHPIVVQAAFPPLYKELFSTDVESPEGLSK
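Luminescence from a UAS-regulated Photinus luciferase reporter in stably transfected Drosophila Schneider cells is measured; decreased signal marks ROR gamma inhibition. Fusion expression is induced by 700 uM copper sulfate for 20 hr.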
HepG2 viability = HepG2 cytotoxicity, counter-screen for TGF-b inhibitors | Potency, µM (series often up to 46.1 µM), hits mostly cytotoxic | AID 588856 | HepG2 CAGA-GFP viability, ATP luminescence, 18 h | actives 0.76% (n = 410,000)
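CellTiter-Glo luminescence gave cytotoxicity after 18 hours at 37 degrees C. The cells were HepG2 CAGA-GFP in 1% FBS DMEM, stimulated with 500 pg/mL TGF-beta after compound addition. %Activity was normalised to no-cell wells (complete cell-killing) and DMSO (no toxicity), and curves were fitted and classified.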
TGFb inhibitor = TGF-b pathway inhibition; HepG2 CAGA-GFP TGF-b/SMAD3 reporter, GFP fluorescence, 18 h; TGF-beta stimulated, 500 pg/mL final; Potency, µM (doses to about 46.1 µM), actives largely listed as inhibitors; actives 1.2% (n = 410,000); note: nearly all actives have a fitted effect of over 65% in size
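Inhibition was scored as loss of TGF-beta-induced (500 pg/mL final, 18 hours, 37 degrees C) GFP in HEPG2 cells carrying a CAGA-GFP reporter, in DMEM with 1% FBS. Well GFP was summed per cell; Activity was normalised to unstimulated and stimulated DMSO wells, then concentration-response fitting.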
ATXN viability = cell viability loss in ATXN counter-screen; S2 cells (HEK-293 line with an ATXN2-luciferase reporter) viability, CellTiter-Fluor protease fluorescence, 24 h; Potency, µM (titrated, usually from 56.7 µM), actives largely listed as cytotoxic; actives 0.49% (n = 400,000); AID 651635; note: nearly all actives have a fitted effect of over 40% in size
Hits are given with their value; i = inactive; ? = inconclusive; nt = not tested or not shown; [ ] = dose if it differs, or a comment. Only some compounds are listed: those with a hit (about 6.3% of all), similar ones and a draw of the others. Calls come from the whole dose curve; as a rule, active = well fitted curve in the direction sought with a large enough effect; inconclusive = small, poorly fitted or top-dose-only effect, or another doubt; inactive = no such curve, though single readings can be large; an effect the other way counts as inactive or inconclusive.

SMILES	VP16 counter	ATXN2 expr inh	RORg inh	HepG2 viability	TGFb inhibitor	ATXN viability
CCOc1ccccc1NC(=O)Cn1c(=O)n(Cc2ccc(C(=O)NCCCOC)cc2)c(=O)c2ccccc21	nt	i	nt	i	i	i
CCCc1cc(-c2n[nH]c(=S)n2-c2cccc(C)c2)cs1	?	i	1.4µM	i	i	i
CSc1ncnc2c1ncn2C1OC(CO)C(O)C1O (stereo not drawn)	i	nt	i	nt	nt	nt
O=C(Nc1nc2ccccc2n1CCN1CCOCC1)c1cccc([N+](=O)[O-])c1	nt	21.7µM	nt	nt	nt	nt
Cc1ccc(NC(=O)Nn2cnnc2)cc1Cl	i	i	i	i	i	i
CCC1CCCCN1C(=S)NC(=O)c1cccc([N+](=O)[O-])c1 (stereo not drawn)	i	i	0.28µM	i	i	i
O=C(c1ccc(-c2ccccc2)cc1)N1CCN(c2ccc3c(c2)C2CC3CCN2C(=O)OCc2ccccc2)CC1 (stereo not drawn)	nt	i	nt	i	?	i
O=C(Nc1ccc2c(c1)OCCO2)c1ccccn1	14µM	nt	7.1µM	i	i	i
N=c1n(CCN2CCOCC2)c2ccccc2n1CC(=O)c1cccc([N+](=O)[O-])c1	i	i	i	i	i	i
COC(=O)CCn1nnc(-c2ccc(C(C)C)cc2)n1	i	0.501µM	i	i	i	i
Cc1ccc(C(C)NC(=O)CSc2ccc(S(=O)(=O)N3CCOCC3)cn2)cc1C (stereo not drawn)	nt	i	nt	i	?	i
CC(C)(C)C(=O)N/C(N)=N/c1nc2ccccc2o1	?	i	4µM	i	i	i
O=C(NC(=S)Nc1ccc2c(c1)OCCO2)c1ccccc1F	?	i[11.3 µM]	10µM	i	i	i
Cc1ccc(NC(=S)NC(NC(=O)c2ccccc2C)C(Cl)(Cl)Cl)c(C)c1 (stereo not drawn)	?	i	?	i	22.4µM	i
NNC(=O)c1ccc(OCC2CC(c3ccc(Cl)cc3)=NO2)cc1 (stereo not drawn)	i	i	?	12.6µM	?	i
CCOc1ccccc1NS(=O)(=O)c1cc(-c2cnc(C3CC3)o2)ccc1C	nt	i	nt	i	i	i
Cc1ccc(C)c(S(=O)(=O)NCCc2csc(-c3ccc(Cl)cc3)n2)c1	nt	?	nt	i	11.2µM	?
C=C(C)CNC(=S)NNC(=O)CCn1c2ccccc2c2ccccc21	?	i	7.1µM	i	?	i
CN1C(=O)/C(=C/c2cn(CC(=O)N3CCCCC3)c3ccccc23)NC1=S	?	i	11µM	i	i	i
CC(C(=O)Nc1ccc2c(c1)OCO2)N(C)CC(=O)Nc1ccc(Cl)cc1 (stereo not drawn)	nt	i	nt	i	?	i
CCc1ccccc1N(C)C(=O)C1CCCN(c2ncnc3c2nc2n3CCCCC2)C1 (stereo not drawn)	nt	i	nt	i	?	i
O=C(Nc1cccc(C(F)(F)F)c1)C1Cc2c(-c3ccccc3)ccnc2O1 (stereo not drawn)	nt	?	nt	i	?	i
Cn1cc(CN2CCC(C3(c4ccccn4)NC(=O)N(CC4CCCO4)C3=O)CC2)c2ccccc21 (stereo not drawn)	nt	nt	nt	nt	nt	i
CCN(CC)CCn1c(NCc2nc3ccccc3n2Cc2ccccc2)nc2ccccc21	?	?	11µM	i	?	?
COc1ccccc1CN=Cc1[nH]c2ccc(Br)c(Cl)c2c1O	11µM	i	i	i	i	i
SMILES	VP16 counter	ATXN2 expr inh	RORg inh	HepG2 viability	TGFb inhibitor	ATXN viability
Cc1ccc(/C=C/C(=O)Nc2ccccc2C(N)=O)o1	nt	i	nt	i	i	i
O=C(CNC(=O)c1ccccc1Br)N/N=C/c1cc(Br)ccc1O	5µM	10µM	2.2µM	i	i	i
Cc1ccc(NC(=S)NC(=O)CC2CC(C)(C)OC2=O)cc1 (stereo not drawn)	i	nt	?	i	i	i
Cc1[nH]c2ccccc2c1C1(O)C(=O)N(Cc2ccccc2)c2ccc(Br)cc21 (stereo not drawn)	nt	?	nt	i	?	i
CCOC(=O)[C@]12CCCC=C1N(Cc1cccc3ccccc13)C(=O)[C@H](CC(=O)NCCc1ccccc1OC)C2	nt	i	nt	nt	nt	?
Cc1c(Cl)cccc1NC(=O)C(=O)NNC(=O)c1ccccc1F	?	i	14.1µM	i	i	i

Screening data as filed in PubChem BioAssay.
